Compound activity as filed in PubChem BioAssay.
A selection: hits, their analogues and other compounds. The true share with any hit is near 9.5%.
Pf growth 96h = P. falciparum growth inhibition at 96 hour, primary screen for plastid delayed-death inhibitors; P. falciparum luciferase reporter growth, 96 h; Potency, µM (highest dose often 28.7 µM), for the others: top-dose activity change, negative = inhibition, actives largely listed as inhibitors; 320,000 compounds, 6.9% hits; active means well fitted inhibition curve with a large enough effect; inconclusive means small, poorly fitted or top-dose-only effect, or another doubt; inactive means no such curve, though single readings can be large or run the other way; further: on the % scale 0 is the no-effect control and ±100 the full control effect
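Erythrocytes infected with luciferase-expressing P. falciparum were dispensed at 2% hematocrit and 0.05% parasitemia (final), then incubated with compounds 96 hours at 37 C in 5% CO2. Luminescence after detection reagent addition reported growth.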
Pf growth 48h = inhibits P. falciparum growth in the first generation, 48 h. P. falciparum luciferase growth in erythrocytes, 48 h. Potency, µM (series often up to 28.7 µM), for the others: at the highest dose activity change, negative = inhibition, hits mostly inhibitors. AID 504832. 310,000 compounds, 5.9% hits; active means well fitted inhibition curve with a large enough effect; inconclusive means small, poorly fitted or top-dose-only effect, or another doubt; inactive means no such curve, though single readings can be large or run the other way; further: on the % scale 0 is the no-effect control and ±100 the full control effect
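Growth was read as firefly luciferase luminescence after a 48 h, 37 C, 5% CO2 exposure of compounds to reporter-bearing P. falciparum cultures (0.1% parasitemia, 2% hematocrit final) in Albumax-supplemented RPMI 1640.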
NS1 inh = inhibitors of influenza NS1 protein function; Potency, µM (top dose mostly 46.1 µM), for the others: top-dose activity, positive = more growth; 270,000 compounds, 0.4% hits; AID 2326; further: actives are rising curves; nearly all actives have a fitted effect of over 50% in size
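S. cerevisiae expressing influenza A NS1, grown in glucose, washed, then diluted 1:100 into pH 6.0 -URA galactose medium with 23 nl compound. Growth recovery read as OD600; NS1-free strain serves as control.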
RE007 growth inh = less growth of the S. pombe RE007 Vpr strain; S. pombe RE007 Vpr strain, BacTiter-Glo ATP luminescence, 24 h; Potency, µM (top dose mostly 92.2 µM), inactives show at the highest dose activity change, negative = less growth, actives largely listed as inhibitors; 360,000 compounds, 0.21% hits; AID 651644; active means well fitted falling curve with a large enough effect; inconclusive means small, poorly fitted or top-dose-only effect; inactive means no such curve, though single readings can be large or run the other way; further: on the % scale 0 is the no-effect control and ±100 the full control effect; nearly all actives have a fitted effect of over 50% in size
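Fission yeast RE007 carrying one integrated HIV-1 vpr copy, seeded at OD 0.01 in PMG+AL medium with 23 nL pinned compound. Grown 24 h at 30 degrees; viability read by BacTiter-Glo luminescence after 5 min.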
SARS PLP yeast = inhibitors of SARS-CoV papain-like protease in yeast. S. cerevisiae expressing SARS-CoV PLpro, growth rescue. Potency, µM (doses to about 32.9 µM), for the others: at the highest dose activity, positive = growth rescue, hits mostly activators. 330,000 compounds, 0.19% hits; further: 0% is about no effect; nearly all actives have a fitted effect of over 55% in size
* = called active by the depositor; ? = inconclusive; · = no result given; [ ] = another dose, or the depositor's remark. Unless noted, the call rests on the fitted dose curve. Potency means the concentration at half of the fitted maximal effect.

SMILES | Pf growth 96h | Pf growth 48h | NS1 inh | RE007 growth inh | SARS PLP yeast
COc1ccc(CN2C(=O)Cc3c2nc(N)c2c(N)nc(N4CCOCC4)c(C#N)c32)cc1 | ? | ? | -41% | 12% | -1%
COc1ccc(-c2c[n+](CC(=O)N3c4ccccc4Sc4ccccc43)c3n2CCC3)cc1 | 1.7µM* | 2.6µM* | -7% | 0% | 0%
CCN(CC)S(=O)(=O)c1ccc(NC(=O)c2ccc(OCC3CCCO3)cc2)cc1 (stereo not given) | 9.3µM* | 9.3µM* | · | -4% | 12%
O=C(NC(Cc1ccccc1)c1ccc2c(c1)OCCCO2)c1ccc(F)cc1 (stereo not given) | 9.3µM* | · | 18% | 11% | 10%
Oc1ccc2ccccc2c1C=Nc1ccc(Cl)cn1 | 13µM* | -1% | 0% | -3% | -1%
COc1cccc(-c2cccc3c2NC(=O)C3(C)Cc2cccc(F)c2)c1 (stereo not given) | · | · | · | -12%[18.4 µM] | ·
Cc1ccc(NC(=O)C2CCCN(S(=O)(=O)c3c(C)noc3/C=C/N(C)C)C2)c(C)c1 (stereo not given) | 9.3µM* | ? | 28% | -10% | -4%
CCN(CC)CCC(c1cc(OC)c(OC)c(OC)c1)c1c(OC)cc(OC)c2c(C)cc(=O)oc12 (stereo not given) | ? | 9.3µM* | 0% | -11% | 3%
CCC1NC(=O)c2cccnc2-n2c1nc1cc(F)ccc1c2=O (stereo not given) | · | · | · | 13% | ·
CCCCCCN(C(=O)CCCN1C(=O)NC(c2ccc(-c3ccccc3)cc2)C(C(=O)OCc2ccccc2)=C1C)C(C)C(=O)NCCCC (stereo not given) | · | · | · | -8% | 16%
Cc1ccc(C[n+]2ccccc2)cc1 | ? | 9.3µM* | · | -6% | 9%
CCN(CC)CCC(c1cc(OC)c(OC)c(OC)c1)c1c(OC)cc(OC)c2ccc(=O)oc12 (stereo not given) | ? | ? | 1% | -8% | -1%
C/C(=N\NC(=O)c1ccc(Br)o1)c1cc2c(cc1NC(=O)CCC(=O)O)OCO2 | -13% | -4% | 11% | -11% | -4%
Cc1ccc(S(=O)(=O)c2c(C)cc(C)[nH]c2=O)c(C)c1 | 1% | 3%[0.00184 µM] | 1% | 2% | 1%
O=S(=O)(c1ccc(NC(=S)NN=Cc2ccccc2O)cc1)N1CCCCC1 | · | · | · | 0% | ·
COc1ccc(-n2c(COc3cccc(C)c3)nnc2SCC(=O)NCc2ccco2)cc1 | -18% | ? | -3% | 8% | -15%
O=C(O)CC12C[C@H]3C[C@@H](CC(O)(C3)C1)C2 | · | · | -1% | · | ·
CC1(C(=O)Nc2ccc(Cl)c(C(F)(F)F)c2)Cc2c(-c3ccc4c(c3)OCO4)ccnc2O1 (stereo not given) | · | · | · | 0% | ·
CCN1CCN(C(=O)c2ccc3c(Cl)c4c(nc3c2)CCCC4)CC1 | -29% | ? | 0% | -4% | -9%
Cc1cc(-n2c(C)cc(C(=O)CN3C(=O)NC4(CCCC4)C3=O)c2C)no1 | 7% | ? | -6% | 11% | -5%
O=C(NC(=S)Nc1ccccc1N1CCOCC1)c1ccc(-c2ccccc2F)o1 | 15µM* | 6% | 0% | 12% | 1%
O=C(Nc1ccc(OC(F)F)cc1)c1cc(S(=O)(=O)N2CCCCC2)ccc1N1CCOCC1 | 4.7µM* | ? | · | 7% | 6%
Cc1cc(=O)oc2cc(NC(=O)c3ccc(OC(F)F)cc3)ccc12 | 56% | 56% | -57% | -8% | -1%
Cc1ccc(N(CC(=O)NC2CCCCC2)S(=O)(=O)c2cccs2)cc1 | -9% | -6% | 2% | 2% | 8%
O=C(CC1Nc2ccccc2NC1=O)NCC1COc2ccccc2O1 (stereo not given) | 11% | 12µM* | 4% | 38% | 1%
O=C(Cn1cnc2c(nnn2Cc2ccc(F)cc2)c1=O)NCc1ccccc1 | -26% | 9.3µM* | 10% | -7% | 3%
COc1cccc(C2c3[nH]c4ccccc4c3C[C@H]3C(=O)N(c4ccccc4C(=O)N4CCCC4C(=O)O)C(=O)N23)c1 (stereo not given in full) | ? | ? | ? | 6% | 9%
O=C(CC1(O)C(=O)Nc2ccc(Br)cc21)c1ccccc1 (stereo not given) | · | · | · | -21% | ·
CCOCCCNC(=O)c1c[nH]c2ccc(OCC)cc2c1=O | -2% | 2.3µM* | -68% | -4% | -4%
O=C1NC(=S)S/C1=C\C=C\c1ccc([N+](=O)[O-])o1 | 0.29µM* | 0.29µM* | -105% | 40µM* | -22%
